Here are results for 47 molecules from PubChem BioAssay AID1851 (National Center for Advancing Translational Sciences (NCATS), 2009).

In all, about 16,000 compounds went through this assay and about 5,100 (32%) were called active. Not shown: some 25% with an inconclusive outcome. Calls follow the shape of the dose curve; as a rule, active = well fitted curve in the direction sought with a large enough effect; inconclusive = small, poorly fitted or top-dose-only effect, or effect the other way; inactive = no such curve, though single readings can be large or run the other way. The list shows a part of the results. Square brackets hold non-standard residues; d marks the D form. Peptide text beside a SMILES is read from it. * marks the point of attachment. ξ: configuration not given here. Cbz = O=C(OCc1ccccc1)*; PhAc = O=C(Cc1ccccc1)*; OBn = c1ccc(CO*)cc1; ξA = CC(N)C(=O)O
% is scaled to controls: 0 for no effect and ±100 for the full control effect.

For this assay, the target named is Cytochrome P450 3A4 (Homo sapiens) (UniProt P08684). In words: Cytochrome panel assay with activity outcomes. The conditions noted are these: recombinant CYP, pro-luciferin dealkylation, luminescence, p450-cyp3a4; series mostly up to 57.1 µM; activity, negative = inhibition: at the top concentration.
Cytochrome P450 3A4 (Homo sapiens), sequence (P08684 whole entry, looked up): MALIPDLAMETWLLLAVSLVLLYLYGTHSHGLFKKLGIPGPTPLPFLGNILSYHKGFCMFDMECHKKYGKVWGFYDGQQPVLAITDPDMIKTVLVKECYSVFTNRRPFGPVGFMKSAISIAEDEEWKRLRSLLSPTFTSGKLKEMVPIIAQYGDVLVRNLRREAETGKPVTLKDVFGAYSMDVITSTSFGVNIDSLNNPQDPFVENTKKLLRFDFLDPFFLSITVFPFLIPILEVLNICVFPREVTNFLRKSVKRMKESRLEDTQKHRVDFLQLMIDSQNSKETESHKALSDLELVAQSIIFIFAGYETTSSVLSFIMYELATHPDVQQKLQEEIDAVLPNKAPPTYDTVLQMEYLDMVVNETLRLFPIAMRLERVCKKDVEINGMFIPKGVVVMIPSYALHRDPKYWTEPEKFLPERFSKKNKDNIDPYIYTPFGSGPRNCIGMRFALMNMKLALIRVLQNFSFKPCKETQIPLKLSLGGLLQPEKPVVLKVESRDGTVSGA
Turning to `CSc1ccc(NC(=O)Nc2cc(C)ccn2)cc1`, the activity, negative = inhibition was -14.7% [at 11.4 µM] (inactive).

Turning to `Cc1occc1C(=O)NNC(=O)Cc1ccccc1`, the “activity, negative = inhibition” value was -19.8% (inactive).

In the case of `CC(C)(C)NC(=O)C(Cc1ccccc1)NS(=O)(=O)c1ccc2c(c1)CCC(=O)N2` (configuration not stated), the AC50 is 3.16 µM (active).

With `CNc1nc(-c2cccnc2)nc2ccccc12`, the half-maximal activity concentration (AC50) was 6.31 µM (active).

With `Clc1ccc(-c2csc(N3CCC(c4ccccc4)C3)n2)cc1` (configuration not stated), the “activity, negative = inhibition” value is 8.35% (inactive).

Turning to `CCN1C(=O)[C@H]2[C@H]3[C@H](O)[C@H](O)C/C(=N/OCC(C)C)[C@H]3CC[C@@H]2C1=O`, the activity, negative = inhibition was 19.2% [at 11.4 µM] (inactive).

`Cn1cccc1C(=O)N1CCC2(CCCN(c3cccc(-c4ccccc4)c3)C2)CC1`: the AC50 was 10 µM (active).

For the molecule `Cc1ccc(C(C(=O)NC2CCCCC2)N(CC2CCCO2)C(=O)CNC(=O)c2cccs2)cc1` (configuration not stated), the AC50 was 4.47 µM (active).

Regarding `COc1ccc(C2CC(C(F)(F)F)n3nc(C(=O)N(C)Cc4cn(C)nc4C)c(Cl)c3N2)cc1` (configuration not stated), the AC50 was 2.51 µM (active).

For the molecule `Cc1ccc(NC(=S)N2CCN(CCN3C(=O)c4cccc5cccc(c45)C3=O)CC2)cc1`, the AC50 is 4.47 µM (active).

With `COc1ccc(N2C(=O)CCC(C(=O)Nc3ccccn3)C2c2ccc(OC)c(OC)c2)cc1` (configuration not stated), the half-maximal activity concentration (AC50) is 20 µM (active).

With `O=C(CNC(=O)Cc1ccccc1)NCC(=O)OCc1ccccc1` (PhAc-Gly-Gly-OBn), the “activity, negative = inhibition” value was -26.1% (inactive).

As for `O=C(NC(Cc1ccccc1)C(=O)O)/C(=C\c1ccco1)NC(=O)c1ccc(Br)cc1` (configuration not stated), the “activity, negative = inhibition” value was 17% (inactive).

Consider `Cc1ccc(-c2c(C#N)c(N)n(-c3ccccc3)c(=O)c2C#N)cc1`, for which the activity, negative = inhibition is -3.64% [at 2.29 µM] (inactive).

On to `O=C(CCS(=O)(=O)c1cccs1)N1CCN(c2ccc(F)cc2)CC1`, for which the half-maximal activity concentration (AC50) was 12.6 µM (active).

In the case of `CCCCn1nc2cc(C(=O)NCC3CC3)ccc2c1OCC`, the “activity, negative = inhibition” value is -28% (inactive).

For `Cn1ncc(Cl)c1C(=O)Nc1cccnc1`, the “activity, negative = inhibition” value is -16% (inactive).

Turning to `CC1CC/C(=C\c2ccc3c(c2)OCO3)C(=O)/C1=C/c1ccc2c(c1)OCO2` (configuration not stated), the AC50 was 1.58 µM (active).

For `CC(=O)Nc1c(C)nn(-c2ccc(C)c(C)c2)c1C`, the activity, negative = inhibition is -3.89% [at 11.4 µM] (inactive).

In the case of `COc1ccc(NC(=O)c2cccs2)c([N+](=O)[O-])c1`, the AC50 was 14.1 µM (active).

As for `O=C1CC(c2ccccc2)Cc2nc(N3CCc4ccccc4C3)ncc21` (configuration not stated), the “activity, negative = inhibition” value was 2.14% [at 2.29 µM] (inactive).

Consider `CCOC(=O)N1CCC(NC(=O)CSCc2cnn(-c3ccccc3)c2-n2cccc2)CC1`, for which the AC50 was 12.6 µM (active).

`O=C(Nc1ccc(-c2cc3ccccc3oc2=O)c(Cl)c1)c1cccnc1`: the “activity, negative = inhibition” value was -10% (inactive).

For `Cc1ccc2nc(N/N=C/c3ccccc3C#N)nc(-c3ccccc3)c2c1`, the AC50 is 7.94 µM (active).

In the case of `CN(C)c1ncc2nc(-c3cccs3)c(=O)n(-c3ccccc3)c2n1`, the “activity, negative = inhibition” value is -3.28% (inactive).

`CCc1ccccc1NC(=O)C1C(c2ccccc2)C1(Cl)Cl` (configuration not stated): the AC50 is 15.8 µM (active).

With `CCN1C(=O)C(CC(=O)Nc2ccc(OC)cc2)N(Cc2cccnc2)C1=S` (configuration not stated), the AC50 was 11.2 µM (active).

For the molecule `CCOC(=O)C1=NOC(CNC(=O)C2=NOC(CNC(=O)c3c(-c4ccccc4Cl)noc3C)C2)C1` (configuration not stated), the AC50 was 12.6 µM (active).

`CC(C)(C)CNCCO`: the activity, negative = inhibition is -3.67% [at 11.4 µM] (inactive).

Consider `CCc1ccc(NC(=O)Cn2nc(C(F)(F)F)c3c2CCC3)cc1`, for which the AC50 is 12.6 µM (active).

For `CCCCn1cnc2c(cnn2-c2ccc(F)cc2)c1=O`, the “activity, negative = inhibition” value is -2.78% (inactive).

On to `CCN(CC)CCCN(Cc1cc2ccc(C)c(C)c2[nH]c1=O)C(=O)NC1CCCCC1`, for which the AC50 was 2.82 µM (active).

As to `CN(C)Cc1ccccc1-c1nc(NCc2ccccc2)c2ccccc2n1`, the AC50 was 12.6 µM (active).

Consider `Cc1noc(C)c1-c1nc(N2CCN(C)CC2)c2ccccc2n1`, for which the “activity, negative = inhibition” value is -26.4% (inactive).

For the molecule `O=C(O)c1ccc2c(c1)C(=O)N(C(Cc1ccc(O)cc1)C(=O)O)C2=O` (configuration not stated), the “activity, negative = inhibition” value was 5.23% (inactive).

Turning to `Cc1nc(SCC(=O)Nc2c(C)nn(C)c2C)c2cnn(-c3ccccc3)c2n1`, the activity, negative = inhibition is -11.2% [at 2.29 µM] (inactive).

For the molecule `O=C(N/N=C/c1cc([N+](=O)[O-])ccc1N1CCNCC1)c1ccc([N+](=O)[O-])cc1`, the “activity, negative = inhibition” value was 5.34% (inactive).

Regarding `C=CCNC(=S)N1CCN(c2ncc3c(=O)c(C(=O)O)cn(CC)c3n2)CC1`, the “activity, negative = inhibition” value is 2.96% (inactive).

Regarding `COc1cccc2c1OC1(C)CC2/C(=C(\C)O)C(=O)N1` (configuration not stated), the “activity, negative = inhibition” value was -3.38% (inactive).

For `CNCCCCCCCCSc1nc(C(C)C)ccc1C(=O)c1cccs1`, the AC50 is 2.51 µM (active).

In the case of `COc1ccc(C(=O)N/N=C2/C(=O)c3c(C)cc(C)cc3CC2(C)C)cc1`, the AC50 is 3.16 µM (active).

For the molecule `O=C(/C=C/c1ccc2c(c1)OCO2)NCCSCc1cccc(Cl)c1`, the activity, negative = inhibition is 18.2% [at 2.29 µM] (inactive).

Consider `CC(C)[C@H](CO)Nc1nc(Nc2ccc(C(=O)O)c(Cl)c2)c2ncn(C(C)C)c2n1`, for which the “activity, negative = inhibition” value is -24.8% (inactive).

On to `O=C(c1cnccn1)N1CCC[C@@]2(CCN(c3cccc(-c4ccccc4)c3)C2)C1`, for which the half-maximal activity concentration (AC50) was 3.98 µM (active).

As for `CCOc1ccc(NC(=O)N2CCC(c3ccc(C)cc3)C2)cc1` (configuration not stated), the “activity, negative = inhibition” value was -20.6% (inactive).

As for `CC(=O)c1cn(CC(=O)Nc2c(C)cccc2C)c2ccccc12`, the AC50 is 11.2 µM (active).

On to `COC(=O)CNC(=O)C(C)NC(=O)CNC(=O)OCc1ccccc1` (stereo not drawn) (Cbz-Gly-[ξA]-Gly-OMe), for which the activity, negative = inhibition is -0.615% [at 2.29 µM] (inactive).

In general, AC50 refers to the concentration at which the activity in the assay is half-maximal.
